# CHRM1 antagonist – human M1 muscarinic receptor antagonists, primary screen, CHO-K1 cells, Fluo-8 calcium fluorescence, 1536-well. Muscarinic acetylcholine receptor M1 (Homo sapiens), P11229. CHO-K1 hM1, ACh EC80 antagonist. inhibition, % at 3 µM. actives 1.3% (n = 360,000). AID 588852, 2011;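 active = percent inhibition above its own plate's cutoff, namely the mean of that plate's compound wells plus 3 SD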;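 also: peak over basal fluorescence ratio during 140 s after agonist addition; 0% = ACh EC80 plus DMSO and 100% = DMSO alone without agonist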
# Target sequence (P11229 whole entry, looked up): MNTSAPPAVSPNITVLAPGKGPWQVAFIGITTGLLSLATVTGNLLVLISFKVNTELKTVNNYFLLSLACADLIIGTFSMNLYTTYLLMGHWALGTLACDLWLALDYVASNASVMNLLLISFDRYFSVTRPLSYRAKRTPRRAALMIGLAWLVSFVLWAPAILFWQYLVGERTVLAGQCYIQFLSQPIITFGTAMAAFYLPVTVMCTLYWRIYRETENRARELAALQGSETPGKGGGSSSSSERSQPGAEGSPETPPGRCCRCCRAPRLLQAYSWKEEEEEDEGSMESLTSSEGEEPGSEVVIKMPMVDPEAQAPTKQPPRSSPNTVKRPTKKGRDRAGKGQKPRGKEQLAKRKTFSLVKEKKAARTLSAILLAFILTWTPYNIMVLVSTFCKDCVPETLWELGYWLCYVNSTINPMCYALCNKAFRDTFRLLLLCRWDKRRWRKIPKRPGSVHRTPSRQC
# CHO-K1 Ca ag – counter-screen for M1 agonists: effect in parental CHO-K1 cells; Fluo-8 calcium fluorescence; scaled to maximal ATP response, vehicle zero; activation, % at 3 µM; actives 0.48% (n = 360,000); in the data active = activation above about 15%;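 also: untransfected CHO-K1 host cells lacking M1 receptor as counterscreen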
# CHRM1 agonist – human M1 muscarinic receptor agonists, primary screen, Fluo-8 calcium fluorescence, CHO-K1 cells, HTS. Muscarinic acetylcholine receptor M1 (Homo sapiens), P11229. actives 0.33% (n = 360,000). CHO-K1 hM1, agonist mode; 0% DMSO, 100% acetylcholine EC100. activation, % at 3 µM. AID 588814, 2011;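 active = activation above the run's mean compound activation plus 3 SD, cut at about 16% in these data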;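 also: peak over basal fluorescence ratio within a 140 s kinetic read after compound addition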
# CHO-K1 Ca PAM – nonselective calcium activators in parental CHO-K1 cells, primary screen, counter-screen for M1 PAM project, cell-based, Fluo-8 calcium fluorescence, full deck, 1536-well. actives 0.02% (n = 360,000). ATP EC20; 0% at ATP EC20, 100% at ATP max. activation, % at 3 µM. AID 602247, 2012;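 active = activation above the run cutoff, the mean activation of all test compounds plus 3 SD, cut at about 40% in these data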;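 also: peak over basal fluorescence ratio in a 140 s read after ATP addition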
# M1 PAM – human M1 muscarinic receptor positive allosteric modulators, primary screen, CHO-K1 cells, Fluo-8 calcium fluorescence, 1536-well; Muscarinic acetylcholine receptor M1 (Homo sapiens), P11229; CHO-K1 hM1, ACh EC20; 0% = ACh EC20, 100% = maximal ACh; activation, % at 3 µM; actives 0.088% (n = 360,000); in the data active = activation above about 19%, passing the limit was not always enough
# CHO-K1 Ca antag – counter-screen for M1 antagonists: effect in parental CHO-K1 cells. actives 0.6% (n = 360,000). ATP-induced calcium, Fluo-8 fluorescence. inhibition, % at 3 µM;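 active = inhibition above a per-plate cutoff, the plate's mean sample inhibition plus 3 SD, cut at about 24% in these data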;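 also: 0% = DMSO plus EC80 ATP and 100% = DMSO alone without ATP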
# Starred values were filed as active, the others as inactive; . = no result shown. This is a sample that favours compounds with a hit; in the whole collection about 2.3% have one here.
SMILES,CHRM1 antagonist,CHO-K1 Ca ag,CHRM1 agonist,CHO-K1 Ca PAM,M1 PAM,CHO-K1 Ca antag
COc1ccc(NS(=O)(=O)c2ccc(N3CCCC3)c(N)c2)cc1,40.0*,10.4,-6.2,-9.0,-26.9,16.1
S=C(NCCc1ccccc1)Nc1ccc(Br)cn1,20.2,-0.5,-3.7,-12.7,-2.0,-12.8
O=c1[nH]cnc2sc3c(c12)CCC3,-5.9,0.1,-2.9,17.4,4.0,-13.6
COC(=O)c1ccc(CSc2nc3ccccc3c(=O)n2Cc2ccco2)o1,36.0*,6.1,-5.1,11.1,-20.2,13.2
COc1ccc(CCNC(=O)c2ccc3ccccc3n2)cc1OC,-4.8,1.9,-5.5,8.1,1.0,2.6
O=C(C[n+]1ccc(C(=O)c2ccccc2)cc1)Nc1cccc([N+](=O)[O-])c1,.,1.0,.,13.8,.,-25.9
CC1(C)C(=O)Nc2ccccc2N1C(=O)COC(=O)CNS(=O)(=O)c1ccc(F)c(F)c1F,4.4,-0.7,-5.3,-22.3,-4.2,23.9*
CCN(CC)CCOC(=O)C(c1ccccc1)c1ccccc1,96.5*,0.7,-4.9,21.9,-25.2,-5.3
CCOC(=O)c1ccc(NC(=O)NC2CC3CCC(C2)N3)cc1 (centres undefined),59.5*,1.7,-5.8,29.8,-22.3,-30.9
O=C(NCc1nc(-c2ccc(C(F)(F)F)cc2)no1)Nc1ccc(F)cc1F,-9.7,1.8,-0.1,3.7,-2.7,-3.0
COc1ccccc1NS(=O)(=O)c1cccc(C(=O)NCC(c2ccccc2OC)N2CCCC2)c1 (centres undefined),41.6*,1.2,-7.1,-4.7,-20.0,-12.8
CSc1nc(N)n2nc(-c3ccccc3)cc2n1,-2.9,1.2,-3.0,16.0,5.2,-5.0
COc1ccc(C2c3[nH]c4ccccc4c3CCN2C(=O)c2cn3ccccc3n2)c(F)c1 (centres undefined),7.5,0.3,-3.4,-15.6,-7.5,27.4*
COc1ccc(NCC(=O)N/N=C/C=C\c2ccccc2)cc1,-7.1,0.3,-1.0,14.0,10.8,-4.1
COC(=O)C1CCCCN1C(=O)c1cc(COc2cccc3cccnc23)on1 (centres undefined),-14.2,1.7,-2.9,4.7,12.0,8.8
CN(C)CCN(C(=O)c1cccc2ccccc12)c1nc2cc3c(cc2s1)OCO3,46.8*,1.4,-6.5,-6.7,-18.8,-9.8
Cc1ccc(NC(=O)c2cc([N+](=O)[O-])ccc2N2CCOCC2)cc1S(=O)(=O)N(C)C,52.4*,2.8,-5.0,12.6,-23.0,-13.2
CC1CCC(C(C)C)C(OC(=O)CSc2nnc(N)s2)C1 (centres undefined),-8.9,0.5,-2.7,10.0,2.4,-3.2
CCOCCCNC(=O)c1ccc(-n2c(=S)[nH]c3ccccc3c2=O)cc1,6.9,4.1,-3.9,11.8,0.0,2.2
CC(=O)c1ccc(OCc2cc(C(=O)N3CCN(C4CCCC4)C(=O)C3)no2)cc1,-11.4,3.0,-2.1,7.9,1.5,-7.0
CCCN(CCC)CCCNC(=O)Cn1cnc2sc(C)c(S(=O)(=O)N3CCOCC3)c2c1=O,-9.9,1.2,-10.4,1.8,7.3,-11.1
CC(C)C(=O)N1CCN(c2ccc(NC(=O)COc3ccccc3[N+](=O)[O-])cc2)CC1,36.6*,12.6,3.8,-19.0,-26.1,39.7*
CCCc1nc2c3ccccc3ccn2c1Cc1cccc(F)c1,56.2*,0.7,-6.3,14.9,-26.3,-19.8
CC(C)c1ccc(CN2CCC2(C)C(=O)Nc2ccc3c(c2)OCO3)cc1 (centres undefined),-3.0,17.3*,9.1,26.1,1.8,-8.0
Cc1cc2cc(CNC(=O)c3ccc(S(=O)(=O)N4CCOCC4)cc3)ccc2n1C,75.8*,1.9,-10.1,20.0,-31.4,-7.2
SMILES,CHRM1 antagonist,CHO-K1 Ca ag,CHRM1 agonist,CHO-K1 Ca PAM,M1 PAM,CHO-K1 Ca antag
CN(Cc1nccs1)C(=O)c1cc(COc2cccc3cnccc23)on1,23.5,16.2*,4.2,-14.9,-9.8,15.5
CCOC(=O)N1CCC(NC2CCCCCCC2)CC1,74.2*,2.2,-6.6,1.3,-27.1,-4.5
O=C(Nc1ccc(F)cc1F)N1CCN(CCc2ccccc2)CC1,-6.0,29.9*,3.2,17.1,10.9,-10.1
O=C(NCC1CCCO1)c1cc2ccccc2oc1=O (centres undefined),-6.5,0.3,-8.0,7.2,5.7,-4.2
O=S1(=O)CC(N2CCN(CCO)CC2)CN1Cc1ccccc1 (centres undefined),-9.9,1.2,-5.7,19.3,6.2,4.7
CCOC(=O)[C@H]1[C@H]2COc3ccccc3[C@@H]2N2C(=O)CN(CC3CCCO3)C(=O)[C@@]12C (some centres undefined),-2.7,0.5,-2.2,12.8,3.1,-16.1
CC1CCN(c2nc3ccccc3n2CC(=O)c2ccccc2)CC1,66.9*,0.2,-5.2,2.9,-22.7,0.9
CC1(C(=O)NS(=O)(=O)c2ccccc2Cl)CCN1C(=O)CCC1CCCC1 (centres undefined),-7.3,4.8,-4.1,5.9,1.7,9.3
Cc1c(C(=O)NNC(=O)c2ccccc2O)oc2ccccc12,-1.7,-0.4,-1.0,-14.4,-0.1,26.4*
Cc1c(C(=O)N2CCN(c3ccc(F)cc3)CC2)sc2ncnc(N3CCN(c4ccccn4)CC3)c12,31.8*,9.0,-7.3,2.4,-20.4,8.4
CCC(C)n1c(=S)[nH]c2c(sc3ccc([N+](=O)[O-])cc32)c1=O (centres undefined),-11.6,1.1,-1.4,2.9,4.3,-4.5
Cn1c2c(c(=O)n(C)c1=O)CS(=O)c1ccccc1N2 (centres undefined),-9.2,0.1,-3.0,-2.6,-8.0,1.4
COc1ccc(/C=C2\CN(Cc3ccccc3)C/C(=C\c3ccc(OC)cc3OC)C2=O)c(OC)c1,29.2*,3.9,0.3,4.1,-7.4,8.7
CC1CC(C)CN(CCOCCSc2ccc(Cl)cc2)C1 (centres undefined),34.9*,2.7,-3.8,6.7,-21.5,-2.5
COc1ccccc1CNC(=O)COC(=O)CSc1ccc(C)c(C)c1,-13.3,0.1,-6.1,0.7,8.8,-1.9
COc1ccc(NS(=O)(=O)c2cc3c(cc2C)N(C)CCO3)cc1,31.7*,6.7,1.0,-4.8,-13.9,9.4
CCOC(=O)c1[nH]ncc1CN1CCCC(C(=O)c2cccc(OC(C)C)c2)C1 (centres undefined),1.9,-0.2,-9.6,-8.9,-3.1,10.0
CCN(CC)c1ccc(-c2nc3cnccc3n2C)cc1,38.6*,-0.5,-6.0,5.1,-19.9,-1.9
COc1ccccc1N1C(=O)c2cccc3c(N(C)CCO)ccc(c23)C1=O,-16.9,13.4,10.8,7.0,8.0,-0.5
